Drawing on PubChem BioAssay, this text covers inhibition for 40 molecules.

As a reminder, the inhibition is the drop in the measured response relative to a control, in per cent.

Several values for one entry are separate records, joined by “and”; a condition that tells them apart may be missing. Identical values can stand only once. Unmarked numbers belong to inactive results. Activity calls are given as the source filed them. Unless noted, no stated cut-off is given here; in the data, active means inhibition above about 28%; inactive means the rest.

The nature of the first test: repression of VP16-driven luciferase reporter – cell-based, luminescence, high throughput, counter-screen for SRC1 inhibitor project (AID 588824; in the data active means inhibition above about 25%). Conditions: cell-based VP16 transactivation luciferase luminescence; at 3.6 µM; stronger effect = higher value. In general terms: A reporter such as luciferase makes a cellular process visible.
For the molecule `CCCC(=O)NC(c1ccc(C)cc1)c1ccc2cccnc2c1O` (stereo not given), the inhibition was 79% (active).

As to `Cc1nn(C(C)(C)C)c(C)c1/C=N/OC(=O)Nc1ccc(Cl)cc1`, the inhibition was 87.8% (active).

Take `O=C(Nc1nc(-c2ccccc2)cs1)c1ccccc1NS(=O)(=O)c1ccc(F)cc1`: the inhibition was 60.5% (active).

Take `CCCCCCCn1c2c(c(=N)c3c1CCC3)CCCC2`: the inhibition is 83.4% (active).

For the molecule `CC(=NNC(=S)Nc1ccccc1)c1ccccn1`, the inhibition was 67.8% (active).

For `O=NN(CC(=O)NNc1ccccc1)CC(=O)NNc1ccccc1`, the inhibition is 27.5% (active).

Regarding `CC1(C)N=C(N)N=C(N)N1CCCCc1ccccc1`, the inhibition is 30.3% (active).

Turning to `Cc1ccc(/C=C/C(=O)c2c(C)cc(C)[nH]c2=O)cc1`, the inhibition was 46.4% (active).

Take `COc1ccc(N=C(NN)c2ccc3ccccc3n2)cc1`: the inhibition was -65%.

Take `O=[N+]([O-])c1cc(CN2CCN(c3ccccc3)CC2)c(O)c2ncccc12`: the inhibition was 50.8% (active).

For the molecule `N=C1C=CC(=C(c2ccc(N)cc2)c2ccc(N)cc2)C=C1`, the inhibition was 45.9% (active).

For `C=C1C(=O)c2sccc2C(c2ccc(OC)c(OC)c2)C1COC(C)=O` (stereo not given), the inhibition is 58.4% (active).

As for `Cn1cnc([N+](=O)[O-])c1Sc1nc(N)nc2c1ncn2C1OC(CO)C(O)C1O` (stereo not given), the inhibition was 9.12%.

With `O=C(NC(Nc1nc2ccc([N+](=O)[O-])cc2s1)(C(F)(F)F)C(F)(F)F)c1cccnc1`, the inhibition is 75.3% (active).

Turning to `CC(=NNC(=S)Nc1ccccc1Cl)c1ccccn1`, the inhibition was 73% (active).

As for `CCN1/C(=C/c2ccc3cc(C)ccc3[n+]2CC)Sc2cc(C)c(C)cc21`, the inhibition was 58.4% (active).

For `O=C1[C@@H]2Cc3c([nH]c4ccccc34)C(c3ccc([N+](=O)[O-])cc3)N2C(=O)CN1C1CC1` (stereo not given in full), the inhibition was 62.6% (active).

Regarding `Cc1ccc(-c2cn(-c3ccccc3)c3[n+]2CCCS3)cc1`, the inhibition is 19.5%.

On to `CC(=O)Nc1ccc(SCC(=O)c2cc(C)n(Cc3cccs3)c2C)cc1`, for which the inhibition is 5.47%.

On to `CN(Cc1cnc2nc(N)nc(N)c2n1)c1ccc(C(=O)NC(CCC(=O)O)C(=O)O)cc1` (stereo not given), for which the inhibition was 10.5%.

On to `COc1cccc(/C=N/Nc2ccc(C(=O)O)cc2)c1O`, for which the inhibition was 64.4% (active).

Take `c1ccc(-c2nn(-c3ccccc3)[n+](-c3ccccc3)n2)cc1`: the inhibition was 15.6%.

In the case of `Nc1nc(N)nc(-c2cc(O)ccc2O)n1`, the inhibition was 43.7% (active).

Turning to `O=C(Nc1ccc([N+](=O)[O-])cc1)c1ccc(Cn2cc([N+](=O)[O-])cn2)cc1`, the inhibition was 56.1% (active).

For the molecule `CCn1cc(/C=C/c2cc[n+](C)cc2)c2ccccc21`, the inhibition was 47.3% (active).

Regarding `c1ccc(-c2cccc(-c3ccccn3)n2)nc1`, the inhibition was 32% (active).

With `CCN1/C(=C/c2ccc3cccc(C)c3[n+]2CC)Sc2ccccc21`, the inhibition is 71.4% (active).

With `CN(C)CCOc1ccc2c(c1)C(=O)C(=Cc1ncc([N+](=O)[O-])n1C)C2`, the inhibition is 27% (active).

For `COc1ccc(C)cc1NC(=O)c1nnn(Cc2cccc(C(F)(F)F)c2)c1N`, the inhibition was 53.3% (active).

Turning to `COc1cc(NS(C)(=O)=O)ccc1Nc1c2ccccc2nc2ccccc12`, the inhibition was -3.17%.

In the case of `COc1cccc(/C=N/Nc2ncnc3scc(-c4ccccc4)c23)c1O`, the inhibition was 65.2% (active).

Take `CCN1/C(=C/c2ccc3ccccc3[n+]2CC)C=Cc2ccccc21`: the inhibition is 84.7% (active).

On to `N=c1c2c(n(Cc3cccc(Cl)c3)c3c1CCC3)CCCC2`, for which the inhibition is 73.9% (active).

With `CC(C)(O)C#Cc1ccc([C@@H]2C[C@H]3CN(c4ccccc4)C(=O)[C@]34CCCN24)s1`, the inhibition is 42.1% (active).

Regarding `Oc1cccc2cc(Nc3ccccc3)cnc12`, the inhibition is 70.1% (active).

Consider `COc1ccccc1C(=O)Nc1nc(-c2ccc(S(=O)(=O)N3CCOCC3)cc2)cs1`, for which the inhibition was 74.5% (active).

In the case of `Cc1ccc2ccc3cccnc3c2n1`, the inhibition is 24.6%.

In the case of `CCCCCCCCCn1ccc(=N)cc1`, the inhibition was 85.2% (active).

On to `Cc1ccc2[nH]c3nc(N/N=C/c4cccc(O)c4)nnc3c2c1`, for which the inhibition was 48.2% (active).

Take `CC1(C)CC(N2CCN(Cc3ccccc3)CC2)=CC(=[N+]2CCCCC2)C1`: the inhibition is 40.7% (active).

The nature of the next test: StAR promoter reporter inhibitors, counter-screen for LRH-1 inverse agonist project, cell-based, luminescence, high throughput (AID 651611). Conditions: StAR promoter luciferase reporter counterscreen, at 3.6 µM, stronger effect = higher value. (In general: A counterscreen serves to expose hits that act by an unwanted route or on another target.)
Turning to `CCCC(=O)NC(c1ccc(C)cc1)c1ccc2cccnc2c1O` (stereo not given), the inhibition was 86.1% (active).

As for `Cc1nn(C(C)(C)C)c(C)c1/C=N/OC(=O)Nc1ccc(Cl)cc1`, the inhibition was 92.3% (active).

Take `O=C(Nc1nc(-c2ccccc2)cs1)c1ccccc1NS(=O)(=O)c1ccc(F)cc1`: the inhibition was 66.6% (active).

Take `CCCCCCCn1c2c(c(=N)c3c1CCC3)CCCC2`: the inhibition was 79.3% (active).

Turning to `CC(=NNC(=S)Nc1ccccc1)c1ccccn1`, the inhibition is 78.3% (active).

On to `O=NN(CC(=O)NNc1ccccc1)CC(=O)NNc1ccccc1`, for which the inhibition is 37.4% (active).

On to `CC1(C)N=C(N)N=C(N)N1CCCCc1ccccc1`, for which the inhibition is 61.4% (active).

For the molecule `Cc1ccc(/C=C/C(=O)c2c(C)cc(C)[nH]c2=O)cc1`, the inhibition is 35.3% (active).

For the molecule `COc1ccc(N=C(NN)c2ccc3ccccc3n2)cc1`, the inhibition was -92.3%.

Take `O=[N+]([O-])c1cc(CN2CCN(c3ccccc3)CC2)c(O)c2ncccc12`: the inhibition was 59.3% (active).

On to `N=C1C=CC(=C(c2ccc(N)cc2)c2ccc(N)cc2)C=C1`, for which the inhibition is 54.9% (active).

Consider `C=C1C(=O)c2sccc2C(c2ccc(OC)c(OC)c2)C1COC(C)=O` (stereo not given), for which the inhibition was 69.8% (active).

`Cn1cnc([N+](=O)[O-])c1Sc1nc(N)nc2c1ncn2C1OC(CO)C(O)C1O` (stereo not given): the inhibition is 56.1% (active).

For the molecule `O=C(NC(Nc1nc2ccc([N+](=O)[O-])cc2s1)(C(F)(F)F)C(F)(F)F)c1cccnc1`, the inhibition is 81.4% (active).

With `CC(=NNC(=S)Nc1ccccc1Cl)c1ccccn1`, the inhibition is 84.3% (active).

`CCN1/C(=C/c2ccc3cc(C)ccc3[n+]2CC)Sc2cc(C)c(C)cc21`: the inhibition was 55.6% (active).

On to `O=C1[C@@H]2Cc3c([nH]c4ccccc34)C(c3ccc([N+](=O)[O-])cc3)N2C(=O)CN1C1CC1` (stereo not given in full), for which the inhibition was 60.7% (active).

Turning to `Cc1ccc(-c2cn(-c3ccccc3)c3[n+]2CCCS3)cc1`, the inhibition was 24.4% and 12.1%.

As for `CC(=O)Nc1ccc(SCC(=O)c2cc(C)n(Cc3cccs3)c2C)cc1`, the inhibition was -55.3%.

Take `CN(Cc1cnc2nc(N)nc(N)c2n1)c1ccc(C(=O)NC(CCC(=O)O)C(=O)O)cc1` (stereo not given): the inhibition is 76.1% (active).

`COc1cccc(/C=N/Nc2ccc(C(=O)O)cc2)c1O`: the inhibition was 68.7% (active).

As to `c1ccc(-c2nn(-c3ccccc3)[n+](-c3ccccc3)n2)cc1`, the inhibition is 23.8%.

As for `Nc1nc(N)nc(-c2cc(O)ccc2O)n1`, the inhibition was 41.7% (active).

For `O=C(Nc1ccc([N+](=O)[O-])cc1)c1ccc(Cn2cc([N+](=O)[O-])cn2)cc1`, the inhibition is 52.3% (active).

Consider `CCn1cc(/C=C/c2cc[n+](C)cc2)c2ccccc21`, for which the inhibition was 40.5% (active).

Take `c1ccc(-c2cccc(-c3ccccn3)n2)nc1`: the inhibition was 82.3% (active).

For `CCN1/C(=C/c2ccc3cccc(C)c3[n+]2CC)Sc2ccccc21`, the inhibition was 57% (active).

Consider `CN(C)CCOc1ccc2c(c1)C(=O)C(=Cc1ncc([N+](=O)[O-])n1C)C2`, for which the inhibition is 68.6% (active).

On to `COc1ccc(C)cc1NC(=O)c1nnn(Cc2cccc(C(F)(F)F)c2)c1N`, for which the inhibition is 39.6% (active).

Regarding `COc1cc(NS(C)(=O)=O)ccc1Nc1c2ccccc2nc2ccccc12`, the inhibition was 46.6% (active).

For `COc1cccc(/C=N/Nc2ncnc3scc(-c4ccccc4)c23)c1O`, the inhibition was 89.1% (active).

Regarding `CCN1/C(=C/c2ccc3ccccc3[n+]2CC)C=Cc2ccccc21`, the inhibition was 78.7% (active).

As for `N=c1c2c(n(Cc3cccc(Cl)c3)c3c1CCC3)CCCC2`, the inhibition was 53.3% (active).

As for `CC(C)(O)C#Cc1ccc([C@@H]2C[C@H]3CN(c4ccccc4)C(=O)[C@]34CCCN24)s1`, the inhibition was 61.3% (active).

For the molecule `Oc1cccc2cc(Nc3ccccc3)cnc12`, the inhibition was 65.5% (active).

On to `COc1ccccc1C(=O)Nc1nc(-c2ccc(S(=O)(=O)N3CCOCC3)cc2)cs1`, for which the inhibition is 78.5% (active).

For `Cc1ccc2ccc3cccnc3c2n1`, the inhibition is 30.6% (active).

`CCCCCCCCCn1ccc(=N)cc1`: the inhibition is 72.7% (active).

As for `Cc1ccc2[nH]c3nc(N/N=C/c4cccc(O)c4)nnc3c2c1`, the inhibition is 51% (active).

Take `CC1(C)CC(N2CCN(Cc3ccccc3)CC2)=CC(=[N+]2CCCCC2)C1`: the inhibition was 59.8% (active).
